PAFAH1B2 inh = PAFAH1B2 (human) inhibition | P68402 | recombinant PAFAH1B2, FP-rhodamine activity probe, fluorescence polarization | inhibition, % at 3.39 µM | actives 1.2% (n = 340,000) | AID 492953;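 active = inhibition above the mean of all tested compounds plus 3 SD, cut at about 24% in these data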;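 note: 0% = enzyme with DMSO and 100% = wells lacking PAFAH1B2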
Target sequence (P68402 whole entry, looked up): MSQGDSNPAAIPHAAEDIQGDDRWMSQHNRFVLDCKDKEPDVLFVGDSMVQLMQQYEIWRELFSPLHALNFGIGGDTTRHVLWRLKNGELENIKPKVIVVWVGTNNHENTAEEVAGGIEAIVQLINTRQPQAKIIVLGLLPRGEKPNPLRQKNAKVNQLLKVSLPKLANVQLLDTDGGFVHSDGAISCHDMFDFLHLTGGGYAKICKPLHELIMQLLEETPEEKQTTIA
Fam108B counter = blocks mouse Fam108B hydrolase in RBBP9 counter-screen; actives 0.33% (n = 300,000); recombinant Fam108B, FP-Rh probe fluorescence polarization; inhibition, % at 9.51 µM;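 active = inhibition above the screen mean inhibition plus 3 SD, computed separately per campaign, cut at about 18% in these data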;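 note: inhibitors lower polarization as less probe binds the enzyme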
pPAFAH FP inh = pPAFAH (human) enzyme inhibition | actives 1.5% (n = 330,000) | recombinant pPAFAH, FP-rhodamine probe fluorescence polarization | inhibition, % at 3.39 µM | Q13093;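 active = inhibition above the mean inhibition across the screen plus 3 SD, cut at about 25% in these data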;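 note: inhibitors block binding of the rhodamine activity-based probe so polarization drops; 0% = enzyme with DMSO and 100% = wells lacking pPAFAH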
Target sequence (Q13093 whole entry, looked up): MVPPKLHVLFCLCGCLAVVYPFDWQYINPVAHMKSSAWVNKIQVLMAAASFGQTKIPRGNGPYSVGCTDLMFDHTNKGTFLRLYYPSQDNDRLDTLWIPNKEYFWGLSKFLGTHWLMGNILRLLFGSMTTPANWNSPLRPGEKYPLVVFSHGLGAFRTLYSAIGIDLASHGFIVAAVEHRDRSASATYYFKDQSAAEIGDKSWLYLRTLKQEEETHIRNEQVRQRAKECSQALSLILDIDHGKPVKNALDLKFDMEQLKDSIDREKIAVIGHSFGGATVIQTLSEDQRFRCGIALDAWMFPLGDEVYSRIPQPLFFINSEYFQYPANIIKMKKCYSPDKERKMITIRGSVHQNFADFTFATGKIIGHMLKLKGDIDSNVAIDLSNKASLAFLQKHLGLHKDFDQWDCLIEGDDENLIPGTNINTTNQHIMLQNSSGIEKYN
PME-1 inh = blocks human protein phosphatase methylesterase 1; recombinant PME-1, FP-Rh probe fluorescence polarization; inhibition, % at 5.9 µM; actives 0.53% (n = 320,000); AID 2130;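 active = inhibition above the campaign mean of all compounds plus 3 SD, cut at about 26% in these data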;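 note: competitive labeling of PME-1 active site by serine hydrolase directed probe; 0% = PME-1 with DMSO and 100% = wells lacking PME-1 enzyme; inhibitors block probe labeling so polarization falls and inhibition rises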
PAFAH2 FP inh = PAFAH2 (human) inhibition | Q99487 | actives 0.99% (n = 340,000) | inhibition, % at 3.39 µM | recombinant PAFAH2, FP-rhodamine activity probe, fluorescence polarization;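 active = inhibition above the mean over all tested compounds plus 3 SD, cut at about 30% in these data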;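 note: inhibitors block probe labeling of enzyme so polarization drops; 0% = enzyme with DMSO and 100% = wells lacking PAFAH2 protein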
PAFAH1B3 FP inh = blocks human PAF acetylhydrolase 1B catalytic subunit 3. Q15102. recombinant PAFAH1B3, FP-rhodamine probe, fluorescence polarization. inhibition, % at 3.39 µM. actives 0.28% (n = 340,000). AID 492972;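 active = inhibition above the screen-wide average of all tested compounds plus 3 SD, cut at about 25% in these data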;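 note: 0% = enzyme with DMSO only and 100% = wells lacking PAFAH1B3 protein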
Fam108b inh conf = Fam108b (mouse) hydrolase inhibition, confirmation assay | shares compounds with Fam108B counter | recombinant Fam108b, FP-Rh probe fluorescence polarization | inhibition, % at 9.51 µM | actives 44% (n = 930) | AID 1978;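 active = inhibition above a limit from the primary screen, the mean over all compounds plus 3 SD, cut at about 19% in these data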;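 note: 0% = median of active Fam108b wells and 100% = catalytically dead S170A mutant; inhibitors free the probe so polarization falls as inhibition rises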
Fam108b inh = inhibits mouse Fam108b in gel-based ABPP; shares compounds with Fam108B counter; actives 44% (n = 260); recombinant Fam108b, fluorophosphonate probe; inhibition, % at 20 µM; in the data active = inhibition above about 40%
pPAFAH FP conf = pPAFAH (human) inhibition, confirmed. AID 463230. actives 72% (n = 2,300). inhibition, % at 3.39 µM. recombinant pPAFAH, FP-Rh probe fluorescence polarization. shares compounds with pPAFAH FP inh;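 active = mean inhibition of the triplicate above the hit cutoff set for the earlier primary screen, cut at about 25% in these data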;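 note: 0% = enzyme with DMSO and 100% = wells lacking pPAFAH enzyme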
Starred values were filed as active, the others as inactive; . = no result given; ! = not confirmed by another sample. Shown are actives, neighbours in structure and some others; about 2.8% of the full set was active somewhere.

SMILES | PAFAH1B2 inh | Fam108B counter | pPAFAH FP inh | PME-1 inh | PAFAH2 FP inh | PAFAH1B3 FP inh | Fam108b inh conf | pPAFAH FP conf | others
O=[N+]([O-])c1cccc(C2N3CCCN23)c1 (stereo not drawn) | 5 | 6 | -2 | -8 | -8 | 7 | . | .
COc1cccc2c1C(=O)c1c(O)c3c(c(O)c1C2=O)CC(O)(C(C)=NO)CC3OC1CC(N)C(O)C(C)O1 (stereo not drawn) | 45* | . | . | . | 42* | 30* | . | .
CC(=O)NC(Cc1ccc(N(CCCl)CCCl)cc1)C(=O)O (stereo not drawn) | 7 | 2 | -2 | 2 | 4 | 5 | . | .
CN(C)[C@@H]1C(=O)C(C(N)=O)=C(O)[C@@]2(O)C(=O)C3=C(O)c4c(O)cccc4[C@@](C)(O)C3[C@H](O)C12 (stereo partly drawn) | 31*! | 32*! | 64* | -8 | 47*! | 26*! | 34* | -3
Cc1ccc2c(c1Cl)NC(C(=O)O)C1CC(Sc3ccccc3[N+](=O)[O-])C(Cl)C21 (stereo not drawn) | 8 | 27* | 49* | 0 | 43* | 15 | 11 | 42*
FC(F)(F)c1ccc2c(c1)N(CCCN1CCN(CCCl)CC1)c1ccccc1S2 | -1 | -2 | 38* | 6 | -5 | 11 | . | 31*
CCC(=O)c1cn(Cc2ccccc2)c2ccccc12 | 9 | 4 | 2 | 3 | -6 | 14 | . | .
NP(=O)(OCCCc1ccccc1)c1ccccc1 (stereo not drawn) | 8 | -6 | 0 | 2 | 11 | -4 | . | .
O=[N+]([O-])c1ccc(NCc2ccccc2)c2nonc12 | . | 21* | 47* | 56* | . | . | 38* | 41* | Fam108b inh=0
NP(=O)(OCCCc1ccccc1)Oc1ccc(Cl)cc1 (stereo not drawn) | 95* | 1 | 2 | 10 | 12 | -1 | . | .
O=C1NC(=O)N(Cc2ccccc2)C(=O)/C1=C\c1ccco1 | 7 | 3 | 20 | -1 | 11 | 8 | . | .
CN(C)C1C(=O)C(C(N)=O)=C(O)C2(O)C(=O)C3=C(O)c4c(O)cccc4C(C)(O)C3CC12 (stereo not drawn) | 6 | 9 | 36* | -7 | -9 | 7 | . | -1
COC(=O)C1=C(c2ccc(S(C)(=O)=O)cc2)C[C@@H]2CC[C@H]1N2C(=O)NCCCOC(C)C | 0 | -7 | -1 | 1 | 1 | 8 | . | .
CCCCn1c(C)c(C(=O)OCC)c2c(CN3CCCC3)c(O)ccc21 | -5 | 46* | 27* | 27* | 5 | -7 | 2 | .
CCN(CC)C(=O)c1ccc2c(c1)C1C(Cl)C(Sc3ccccc3[N+](=O)[O-])CC1C(C(=O)O)N2 (stereo not drawn) | 33* | 47* | 68* | 14 | 53* | 26* | 7 | 36*
CCCCC(=O)N/N=C/c1c(O)n(Cc2ccco2)c(=O)[nH]c1=O | 6 | -4 | 4 | -8 | 4 | 2 | . | .
O=C1CNC(c2ccccc2Cl)c2cc(Br)ccc2N1 (stereo not drawn) | 1 | 1 | -3 | -2 | 4 | 5 | . | .
COc1ccc(OC)c(N2C(=O)NC(=O)/C(=C\c3ccc([N+](=O)[O-])s3)C2=O)c1 | 47* | 44* | 64* | -1 | 54* | 61* | 11 | 69*
COc1ccc(CC(C)NCCc2ccc(OC)c(OC)c2)cc1 (stereo not drawn) | 1 | -1 | 3 | 1 | 4 | 3 | . | .
O=C1NC(=O)N(c2ccccc2)C(=O)/C1=C\c1ccc([N+](=O)[O-])o1 | . | 9 | 19 | -13 | . | . | . | .
Nc1ccc2ccc3cccc[n+]3c2c1 | 3 | 5 | 4 | 4 | 3 | 3 | . | .
Cn1cccc1/C=C1\C(=O)NC(=O)N(Cc2ccccc2)C1=O | 9 | 4 | 11 | 0 | 17 | 10 | . | .
C[n+]1c(-c2ccccc2)c2cc(N)ccc2c2ccc(N)cc21 | 87* | 104* | 68* | 116* | 92* | 121* | 70* | 52* | Fam108b inh=40*
Cn1cccc1/C=C1/C(=O)NC(=S)N(Cc2ccc(F)cc2)C1=O | 55* | 16 | 61* | 5 | 44* | 3 | . | 45*
CN(C)[C@@H]1C(=O)C(C(N)=O)=C(O)[C@@]2(O)C(=O)C3=C(O)c4c(O)cccc4[C@@](C)(O)[C@H]3C[C@@H]12 | . | 52* | 73* | -9 | . | . | 55* | .
SMILES | PAFAH1B2 inh | Fam108B counter | pPAFAH FP inh | PME-1 inh | PAFAH2 FP inh | PAFAH1B3 FP inh | Fam108b inh conf | pPAFAH FP conf | others
CC(C)(C)C(=O)c1cn(Cc2ccccc2)c2ccccc12 | 8 | 1 | 5 | 1 | 2 | -4 | . | .
CN(C)[C@@H]1C(=O)C(C(N)=O)=C(O)[C@@]2(O)C(=O)C3=C(O)c4c(O)ccc(Cl)c4[C@@](C)(O)C3C[C@@H]12 (stereo partly drawn) | 10 | . | . | . | 10 | 20 | . | .
N/C(=N\N=C/c1ccc(-c2ccc(O)c(C(=O)O)c2)o1)N[N+](=O)[O-] | 11 | 19* | 50* | -6 | 12 | 30* | 24* | 35*
CC(=O)N1N=C2C3CCN(CC3)C2C1c1ccccc1 (stereo not drawn) | -3 | 1 | 3 | 1 | 2 | 2 | . | .
CC(C)(C)C(=O)N1Cc2cnnn2-c2ccccc2C1C#N (stereo not drawn) | 3 | . | . | . | -3 | 2 | . | .
Cc1c(Br)c(=O)oc2cc(OCC(=O)N3C[C@H]4C[C@@H](C3)c3cccc(=O)n3C4)ccc12 | 0 | 1 | 6 | -4 | 3 | -5 | . | .
O=C(Cc1ccc(N(CCCl)CCCl)cc1)NC(Cc1ccc(Cl)cc1)C(=O)O (stereo not drawn) | 60* | 8 | 5 | 3 | 5 | 6 | . | .
O=NN1CCCCC1 | -3 | . | 0 | -2 | 7 | 0 | . | .
CC1CCCC(NC(=O)COC(=O)Cc2ccccc2)C1C (stereo not drawn) | 5 | 4 | 40* | 0 | 25 | -3 | . | 39*
Cc1ccccc1N1C(=O)/C(=C/c2ccco2)C(=O)NC1=S | . | 77* | 91* | 17 | . | . | 68* | . | Fam108b inh=70*
O=C(NC1CCCCC1)[C@@H]1CC=C[C@@H]2CCN(Cc3ccccc3)C(=O)[C@@H]21 | 1 | -8 | -4 | -8 | 0 | 10 | . | .
O=C(COC(=O)Cc1ccccc1)Nc1cccnc1Cl | 6 | 1 | 5 | 5 | -3 | 6 | . | .
O=C1NC(=O)N(c2ccccc2)C(=O)/C1=C\c1ccc([N+](=O)[O-])s1 | . | 19* | 56* | 3 | . | . | 12 | 46*

Screening data deposited in PubChem by The Scripps Research Institute Molecular Screening Center.
